Active and inactive are the calls of the source.
Experiment: A549 lung cancer cell viability effects, profiling panel, resazurin fluorescence, 24 h, PK04 Diversity Set (AID 1171)
Conditions: higher = more signal, called active from +8 up or from −8 down
Also: test concentration not given here.

| Compound | z-score |
| --- | --- |
| COC(=O)c1ccc(C(O)C2C=CC3C(=O)N(C)C(=O)C3N2NC(=O)OC(C)(C)C)o1 (stereo not given) | 0.347 (inactive) |
| CCOC(=O)C1=C[C@@H](CC)N(S(=O)(=O)c2ccc(C)cc2)[C@H]1c1ccccc1 | 1.46 (inactive) |
| COC(=O)[C@@]1(Cc2ccccc2)[C@H]2c3cc(C(=O)N(C)C)n(Cc4c(-c5ccccc5)noc4C)c3C[C@H]2CN1C(=O)c1ccccc1 | -0.702 (inactive) |
| COCCOC(=O)N1C(=O)[C@@]2(c3cc(C#CCNC(N)=O)ccc31)[C@H](c1ccccc1OCCO)N1[C@H](c3ccccc3)[C@H](c3ccccc3)OC(=O)[C@H]1[C@@H]2C(N)=O | 0.0565 (inactive) |
| CC(C)N1C(=O)[C@@]2(c3ccc([N+](=O)[O-])cc3)CC(=O)N(CC34CC5CC(CC(C5)C3)C4)[C@@H]2c2ccc(CO)cc21 | -0.695 (inactive) |
| CC(=O)NCCCC[C@@H]1NC(=O)[C@@H]2C[C@H](C(=O)NCCCCN(C)C)[C@H](c3ccc(O)cc3)N2C1=O | 0.854 (inactive) |
| Cc1ccccc1C(O)C1C=CC2C(=O)N(C)C(=O)C2N1N1CCCCC1 (stereo not given) | -0.464 (inactive) |
| CCOC(=O)C[C@H]1[C@H](OC(=O)c2ccc(C(=O)c3ccccc3)cc2)[C@@H](NC(=O)C2CCCCC2)c2cc(OCCCO)ccc2N1C(=O)c1ccccc1 | 0.352 (inactive) |
| COc1ccc([Si](C)(C)[C@@H]2[C@@H](CC(=O)N3CCC[C@H]3CO)O[C@]3(C(=O)N(C)c4c(Br)cc(C)cc43)[C@H]2C)cc1 | 0.206 (inactive) |
| COC(=O)[C@@]1(Cc2ccc(F)cc2)[C@H]2c3cc(C(=O)N4CCCC4)n(Cc4cccc5ccccc45)c3C[C@H]2CN1C(=O)c1ccccc1 | 0.785 (inactive) |
| C=CC(COC(C)=O)NS(=O)(=O)c1ccc(Br)cc1 (stereo not given) | -0.283 (inactive) |
| CC(C)(C)OC(=O)CC[C@@]1(C(=O)O)N=C(c2ccc(OCCCO)cc2)O[C@@H]1c1ccccc1N=[N+]=[N-] | 0.0421 (inactive) |
| CCOC(=O)C1=CCC(c2ccc(C#N)cc2)N(S(=O)(=O)c2ccc(C)cc2)C1 (stereo not given) | -0.343 (inactive) |
| O=C1OCCC=C[C@H]2OC34C=CCN(Cc5ccccc5)C(=O)[C@H]3N(CCCO)C(=O)[C@@H]4C12 (stereo not given in full) | 0.233 (inactive) |
| O=C1OCC=C[C@H]2OC34C=CCN(c5ccc(Cl)cc5)C(=O)[C@H]3N(CCCCCCO)C(=O)[C@@H]4[C@@H]12 (stereo not given in full) | 1.12 (inactive) |
| COC(=O)C(CC#Cc1ccc2c(c1)[C@]1(C(=O)N2)[C@H](c2ccc(OCCO)cc2)N2[C@H](c3ccccc3)[C@H](c3ccccc3)OC(=O)[C@H]2[C@@H]1C(=O)NC[C@H](O)c1ccccc1)C(=O)OC | 0.795 (inactive) |
| CCOC(=O)C1=CC[C@@H](c2ccccc2Cl)N(S(=O)(=O)c2ccc(C)cc2)C1 | -0.561 (inactive) |
| O=C1O[C@H](c2ccccc2)[C@H](c2ccccc2)N2[C@H]1[C@@H](C(=O)O)[C@]1(C(=O)Nc3ccc(C#CC4=CCCCC4)cc31)[C@H]2c1ccc(OCCO)cc1 | 0.729 (inactive) |
| N#Cc1ccc(NN2C(C(O)c3ccc([N+](=O)[O-])cc3)C=CC3C(=O)N(c4ccccc4)C(=O)C32)cc1 (stereo not given) | 0.172 (inactive) |
| C=C(CCCC)/C(=C/C[C@H](OC(C)=O)c1ccc(CO)o1)c1cnc2ccccc2c1 | 0.398 (inactive) |
| O=C1OCCC=C[C@H]2OC34C=CCN(Cc5ccccc5)C(=O)[C@H]3N(CCCCCCO)C(=O)[C@@H]4C12 (stereo not given in full) | 1.33 (inactive) |
| C[C@]1(C(=O)NCc2ccccc2)c2ccccc2C(=O)N(Cc2ccc(OC(F)(F)F)cc2)[C@H]1c1ccc(CO)cc1 | 1.46 (inactive) |
| CC(C)NC(=O)[C@@]1(Cc2ccccc2I)c2ccccc2C(=O)N(Cc2ccccc2)[C@H]1c1ccc(CO)cc1 | 1.29 (inactive) |
| O=C1N(CCS(=O)(=O)c2ccccc2)c2ccccc2C[C@@]12COC(c1ccc(OCCCO)cc1)=N2 | -0.455 (inactive) |
| CC1CC/C=C\[C@H]2OC34C=CCN(Cc5ccccc5)C(=O)[C@H]3N(CCCCCO)C(=O)[C@@H]4C2C(=O)O1 (stereo not given in full) | 0.374 (inactive) |

Experiment: HepG2 liver cancer cell viability effects, profiling panel, resazurin fluorescence, 24 h, PK04 Diversity Set (AID 1172)
Conditions: higher = more signal

| Compound | z-score |
| --- | --- |
| COCCOC(=O)N1C(=O)[C@@]2(c3cc(C#CCNC(N)=O)ccc31)[C@H](C(=O)N1CCc3cc(OC)c(OC)cc3C1)[C@H]1C(=O)O[C@H](c3ccccc3)[C@H](c3ccccc3)N1[C@@H]2c1ccc(OCCO)cc1 | 0.631 |
| CCOC(=O)C1=CC[C@@H](c2ccccc2)N(S(=O)(=O)c2ccc(C)cc2)[C@H]1C(=O)OCC | -0.0229 |
| O=C(CS)NCCCCCCNC(=O)[C@@H]1C[C@@H]2C(=O)N3CCC[C@H]3C(=O)N2[C@@H]1c1ccc(O)cc1 | -0.564 |
| CCOC(=O)C1=CCC(c2ccc([N+](=O)[O-])cc2)N(S(=O)(=O)c2ccc(C)cc2)C1 (stereo not given) | 0.291 |
| COCCOC(=O)N1C(=O)[C@@]2(c3cc(C#CCNC(N)=O)ccc31)[C@H](c1ccc(O)cc1)N1[C@H](c3ccccc3)[C@H](c3ccccc3)OC(=O)[C@H]1[C@@H]2C(=O)Nc1nc2ccccc2s1 | 1.51 |
| O=c1cccc(CCc2ccccc2)o1 | -0.523 |
| O=C1N(CCS(=O)(=O)c2ccccc2)Cc2ccccc2[C@H]2OC(c3ccc(OCCCO)cc3)=N[C@@]12CCS(=O)(=O)c1ccccc1 | 0.759 |
| CN(C)C(=O)[C@@]1(CCC(=O)OC(C)(C)C)N=C(c2ccc(OCCCO)cc2)O[C@H]1c1ccccc1 | -0.299 |
| O=C1C2C=CC(C(O)c3ccc(-c4ccccc4)s3)N(n3cnnc3)C2C(=O)N1Cc1ccccc1 (stereo not given) | -0.295 |
| CC(C)C(O)C1C=CC2C(=O)N(c3ccccc3)C(=O)C2N1Nc1ccc(C#N)cc1 (stereo not given) | -1.45 |
| COC(=O)c1ccc(C(O)C2C=CC3C(=O)N(C)C(=O)C3N2NC(=O)OC(C)(C)C)o1 (stereo not given) | -0.784 |
| CCOC(=O)C1=C[C@@H](CC)N(S(=O)(=O)c2ccc(C)cc2)[C@H]1c1ccccc1 | -0.203 |
| COC(=O)[C@@]1(Cc2ccccc2)[C@H]2c3cc(C(=O)N(C)C)n(Cc4c(-c5ccccc5)noc4C)c3C[C@H]2CN1C(=O)c1ccccc1 | -1.19 |
| COCCOC(=O)N1C(=O)[C@@]2(c3cc(C#CCNC(N)=O)ccc31)[C@H](c1ccccc1OCCO)N1[C@H](c3ccccc3)[C@H](c3ccccc3)OC(=O)[C@H]1[C@@H]2C(N)=O | -0.554 |
| CC(C)N1C(=O)[C@@]2(c3ccc([N+](=O)[O-])cc3)CC(=O)N(CC34CC5CC(CC(C5)C3)C4)[C@@H]2c2ccc(CO)cc21 | -0.0685 |
| CC(=O)NCCCC[C@@H]1NC(=O)[C@@H]2C[C@H](C(=O)NCCCCN(C)C)[C@H](c3ccc(O)cc3)N2C1=O | 0.801 |
| Cc1ccccc1C(O)C1C=CC2C(=O)N(C)C(=O)C2N1N1CCCCC1 (stereo not given) | -0.424 |
| CCOC(=O)C[C@H]1[C@H](OC(=O)c2ccc(C(=O)c3ccccc3)cc2)[C@@H](NC(=O)C2CCCCC2)c2cc(OCCCO)ccc2N1C(=O)c1ccccc1 | -0.341 |

| Compound | z-score |
| --- | --- |
| COc1ccc([Si](C)(C)[C@@H]2[C@@H](CC(=O)N3CCC[C@H]3CO)O[C@]3(C(=O)N(C)c4c(Br)cc(C)cc43)[C@H]2C)cc1 | 0.27 |
| COC(=O)[C@@]1(Cc2ccc(F)cc2)[C@H]2c3cc(C(=O)N4CCCC4)n(Cc4cccc5ccccc45)c3C[C@H]2CN1C(=O)c1ccccc1 | -0.296 |
| C=CC(COC(C)=O)NS(=O)(=O)c1ccc(Br)cc1 (stereo not given) | -0.233 |
| CC(C)(C)OC(=O)CC[C@@]1(C(=O)O)N=C(c2ccc(OCCCO)cc2)O[C@@H]1c1ccccc1N=[N+]=[N-] | 0.166 |
| CCOC(=O)C1=CCC(c2ccc(C#N)cc2)N(S(=O)(=O)c2ccc(C)cc2)C1 (stereo not given) | -0.688 |
| O=C1OCCC=C[C@H]2OC34C=CCN(Cc5ccccc5)C(=O)[C@H]3N(CCCO)C(=O)[C@@H]4C12 (stereo not given in full) | 0.35 |
| O=C1OCC=C[C@H]2OC34C=CCN(c5ccc(Cl)cc5)C(=O)[C@H]3N(CCCCCCO)C(=O)[C@@H]4[C@@H]12 (stereo not given in full) | 0.82 |
| COC(=O)C(CC#Cc1ccc2c(c1)[C@]1(C(=O)N2)[C@H](c2ccc(OCCO)cc2)N2[C@H](c3ccccc3)[C@H](c3ccccc3)OC(=O)[C@H]2[C@@H]1C(=O)NC[C@H](O)c1ccccc1)C(=O)OC | 0.722 |
| CCOC(=O)C1=CC[C@@H](c2ccccc2Cl)N(S(=O)(=O)c2ccc(C)cc2)C1 | -0.358 |
| O=C1O[C@H](c2ccccc2)[C@H](c2ccccc2)N2[C@H]1[C@@H](C(=O)O)[C@]1(C(=O)Nc3ccc(C#CC4=CCCCC4)cc31)[C@H]2c1ccc(OCCO)cc1 | 0.732 |
| N#Cc1ccc(NN2C(C(O)c3ccc([N+](=O)[O-])cc3)C=CC3C(=O)N(c4ccccc4)C(=O)C32)cc1 (stereo not given) | -1.07 |
| C=C(CCCC)/C(=C/C[C@H](OC(C)=O)c1ccc(CO)o1)c1cnc2ccccc2c1 | -0.0826 |
| O=C1OCCC=C[C@H]2OC34C=CCN(Cc5ccccc5)C(=O)[C@H]3N(CCCCCCO)C(=O)[C@@H]4C12 (stereo not given in full) | 1.83 |
| C[C@]1(C(=O)NCc2ccccc2)c2ccccc2C(=O)N(Cc2ccc(OC(F)(F)F)cc2)[C@H]1c1ccc(CO)cc1 | 0.333 |
| CC(C)NC(=O)[C@@]1(Cc2ccccc2I)c2ccccc2C(=O)N(Cc2ccccc2)[C@H]1c1ccc(CO)cc1 | 0.255 |
| O=C1N(CCS(=O)(=O)c2ccccc2)c2ccccc2C[C@@]12COC(c1ccc(OCCCO)cc1)=N2 | -0.73 |
| CC1CC/C=C\[C@H]2OC34C=CCN(Cc5ccccc5)C(=O)[C@H]3N(CCCCCO)C(=O)[C@@H]4C2C(=O)O1 (stereo not given in full) | -0.0371 |
